# Compound activity as filed in PubChem.
# Cycloheximide cs = counter-screen hit for Shiga toxin inhibitors, cycloheximide; max response, %; cell reporter, cycloheximide protein synthesis inhibition counterscreen; AID 2314; actives 12% (n = 300,000); in the data active means max response mostly above about 13%, no sharp cut-off; inactive means mostly below about 14%; further: read at 38.3 µM for the half of the compounds with a filed dose; 0% is about no effect
# LmPK inh = LmPK (Leishmania mexicana) enzyme inhibition | Q27686 | purified LmPK, Kinase-Glo ATP luminescence, 1 h | actives 0.37% (n = 290,000) | Potency, µM (highest dose often 57.5 µM), for inactives: at the highest dose activity change, negative = inhibition, actives largely listed as inhibitors; further: potency means the concentration at half of the fitted maximal effect; on the % scale 0 is the no-effect control and ±100 the full control effect
# Target sequence (Q27686 whole entry, looked up): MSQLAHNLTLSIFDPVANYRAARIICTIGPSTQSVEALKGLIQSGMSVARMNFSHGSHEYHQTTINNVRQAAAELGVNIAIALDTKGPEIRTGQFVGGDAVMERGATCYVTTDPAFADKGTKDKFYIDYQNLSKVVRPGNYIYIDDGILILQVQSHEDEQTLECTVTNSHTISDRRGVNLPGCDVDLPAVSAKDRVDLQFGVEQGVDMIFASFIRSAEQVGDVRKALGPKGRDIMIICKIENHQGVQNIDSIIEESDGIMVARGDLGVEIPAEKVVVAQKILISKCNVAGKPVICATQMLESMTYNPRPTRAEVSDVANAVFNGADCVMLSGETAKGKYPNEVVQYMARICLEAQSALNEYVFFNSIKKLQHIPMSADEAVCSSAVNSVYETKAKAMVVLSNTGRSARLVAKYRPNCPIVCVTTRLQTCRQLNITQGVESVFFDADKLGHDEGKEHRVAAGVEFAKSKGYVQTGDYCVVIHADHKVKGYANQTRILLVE
#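 Kinase-Glo luminescence read after 1 h RT reaction of 0.1 nM LmPK with 0.5 mM PEP and 0.1 mM ADP. Activity scaled between uninhibited and enzyme-free controls.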
# Sm TGR inh = blocks Schistosoma mansoni thioredoxin glutathione reductase. Q962Y6. purified TGR, DTNB reduction, TNB absorbance 405 nm. Potency, µM (highest dose often 114 µM), inactives show at the top dose activity change, negative = inhibition, most hits filed as inhibitors. actives 3% (n = 360,000). AID 485364; further: potency means the concentration at half of the fitted maximal effect; on the % scale 0 is the no-effect control and ±100 the full control effect; nearly all actives have a fitted effect of over 60% in size
#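 TGR 20 nM + NADPH 100 uM (dispensed conc.), cpd preinc 15 min RT; start with NADPH (500 uM addition) then DTNB (15 mM addition). Kinetic TNB absorbance, 405 nm filter. Four-parameter Hill fit across titration.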
# Shiga inhibitor = inhibitors of Shiga toxin in Vero cells; Vero cells, Shiga toxin protein synthesis inhibition reporter; inhibition, % at 38.7 µM; actives 9.2% (n = 290,000); AID 2315; in the data active means inhibition mostly above about 28%, no sharp cut-off; inactive means mostly below about 43%; further: 0% is about no effect
# Tb PYK inh = inhibitors of Trypanosoma brucei pyruvate kinase; actives 0.12% (n = 410,000); AID 624173; Q57TT1; TbPYK enzyme, Kinase-Glo Plus ATP luminescence, 45 min; Potency, µM (doses to about 76.8 µM), for the others: at the top dose activity, negative = inhibition, most hits filed as inhibitors; further: potency means the concentration at half of the fitted maximal effect; on the % scale 0 is the no-effect control and ±100 the full control effect; nearly all actives have a fitted effect of over 50% in size
#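 Readout: single end-point luminescence (Kinase-Glo Plus, 10 min). Reaction conditions were TbPYK/substrate plus 130 uM ADP, 45 min at RT, pH 7.2 TEA buffer. No-enzyme wells served as controls, and data were normalized before concentration-response fitting.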
# FBPA Giardia inh = blocks Giardia fructose-bisphosphate aldolase activity; A8B2U2; purified Giardia FBPA; Potency, µM (top dose mostly 59.6 µM), inactives show at the highest dose activity, negative = inhibition, hits mostly inhibitors; actives 0.71% (n = 290,000); AID 2451; further: potency means the concentration at half of the fitted maximal effect; on the % scale 0 is the no-effect control and ±100 the full control effect; nearly all actives have a fitted effect of over 55% in size
#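 Giardia FBPA (40 nM reagent) was preincubated 10 min at RT with compound (up to 57.5 uM final), then substrate plus GAPDH/TPI/NAD/arsenate coupling system with diaphorase/resazurin was added; resorufin fluorescence (525/598 nm) was read after 20 min.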
# * marks the source's active call; other numbers are inactive results; ? = inconclusive; · = not tested or not shown; [ ] = dose if it differs, or a comment. This excerpt belongs to a sample that is enriched for hits. Unless noted, the call rests on the fitted dose curve; in most records, active means well fitted curve in the direction sought with a large enough effect; inconclusive means small, poorly fitted or top-dose-only effect, or another doubt; inactive means no such curve, though single readings can be large; an effect the other way counts as inactive or inconclusive.
SMILES,Cycloheximide cs,LmPK inh,Sm TGR inh,Shiga inhibitor,Tb PYK inh,FBPA Giardia inh
CCN(C(=S)Nc1cccc2ccccc12)c1ccccc1,·,·,·,·,-8%,·
O=C(Nc1ccc2c(c1)OCO2)c1c[nH]c(=O)n(-c2ccc(F)cc2)c1=O,16*,1%,-9%,19,3%,-7%
O=C(Nc1nc2cc3c(cc2s1)OCO3)c1cccc(N2C(=O)CCC2=O)c1,25*,-1%,-13%,50*,8%,4%
Cc1cc(C)c2c(n1)SCCN2C(=O)Nc1ccc(C(=O)Nc2cc(Cl)ccc2C)cc1,·,·,4%,·,-4%[15.4 µM],·
CN(c1ccc(C(=O)NCCc2ccccc2)cc1)S(C)(=O)=O,21*,?,-7%,68*,1%,-1%
CC(C)(C)CC(C)(C)c1ccc(OCC(=O)Nc2ccc(S(=O)(=O)Nc3ncccn3)cc2)cc1,·,·,-9%,·,3%,·
O=C(Cn1cc2c(n1)CCCCC2)Nc1ccccc1Cl,12*,-3%,13%,21,-15%,1%
CC(=O)c1cccc(NC2c3ncccc3C(=O)N2Cc2ccco2)c1 (configuration not stated),9,-2%,?,-12,-11%,-7%
O=C(NCCCCN1CCOCC1)c1cc2ccccc2o1,4,·,·,-21,·,-9%
CCOc1ccc2oc(C(=O)Nc3ccc4c(c3)OCO4)c(C)c2c1,25*,-2%,-12%,106*,-1%,-19%
O=C(Nc1cccc(Cl)c1)C1COc2ccccc2O1 (configuration not stated),16*,2%,-26%,29,-1%,3%
COc1cccc(/C=N/NC(=S)NCCc2ccccc2)c1OC,-1,0%,-17%,48,2%,12%
COc1ccc(CSCC(=O)Nc2ccccc2SC)cc1,0,5%,-5%,-10,-16%,-10%
CCC1=C2CC[C@H]3C(=O)N(C)C(=O)[C@H]3[C@H]2[C@@]2(C)C(=O)N(CC(=O)OC)C(=O)N2C1=O,·,·,·,·,·,3%
O=C(/C=C/c1ccccc1)NC(N1CCOCC1)C(Cl)(Cl)Cl (configuration not stated),30*,8%,-1%,42,-1%,-5%
CCC(C)c1ccc(-n2c(=O)c3ccccc3n3c(=S)[nH]nc23)cc1 (configuration not stated),-1,10%,16%,-6,-8%,8%
COc1ccc(NC(=O)/C(Cl)=C(/Cl)S(=O)Cc2ccc(Cl)cc2)cn1 (configuration not stated),-13,-5%,0.1µM*,-41,17%,-5%
Cc1ccc(NC(=O)Cc2ccccc2)c(C)c1,17,0%,·,17,·,1%
CCOC(=O)c1cccc(NC(=O)N2CCC(CN3CCCCCC3)CC2)c1,·,·,-29%,·,3%,·
CC(C)c1ccc(C(=O)N2CCOCC2c2cc(C(=O)Nc3ccccc3)no2)cc1 (configuration not stated),·,·,·,·,4%,·
Cc1sc(NC(=O)c2ccco2)c(C(c2ccc(F)cc2)N2CCN(C)CC2)c1C (configuration not stated),14,11%,?,32,5%,7%
c1ccc(-c2cc3nc(NCc4cccs4)ccn3n2)cc1,·,·,·,·,-2%,·
CC[C@H](C)[C@H](NC(=O)[C@H](N)Cc1ccc(O)cc1)C(=O)N[C@@H](CC(N)=O)C(=O)N[C@@H](CC(C)C)C(=O)N[C@H](C(=O)N[C@@H](C(=O)N[C@@H](CCCN=C(N)N)C(=O)N[C@@H](CCC(N)=O)C(=O)N[C@@H](CCCN=C(N)N)C(=O)N[C@H](Cc1ccc(O)cc1)C(N)=O)[C@@H](C)O)[C@@H](C)CC,-4,·,·,-6,·,7%
CC1CCN(C(=O)CCC(=O)N2CC(C)Oc3ccccc32)CC1 (configuration not stated),0,-4%,12%,11,-6%,3%
O=C(OCc1nnc(-c2ccccc2)o1)c1ccc(CO)cc1,16,2%,1%,30,-1%,3%
SMILES,Cycloheximide cs,LmPK inh,Sm TGR inh,Shiga inhibitor,Tb PYK inh,FBPA Giardia inh
Cc1cc(C)nc(Nc2n[nH]c(-c3ccccc3Cl)n2)n1,16,-5%,17%,20,-1%,0%
Cc1ccc(OCC(=O)Nc2ccccc2C(N)=O)cc1,35*,1%,-20%,·,0%,-7%
CCOC(=O)c1c(C)[nH]c(C(=O)Nc2ccc(NC(C)=O)cc2)c1C,-3,4%,-9%,-9,-3%,0%
CCc1ccc(OCC(=O)O/N=C(\N)c2ccncc2)cc1,62*,0%,-7%,76*,-3%,·
COc1cccc(-n2nnnc2SCC(=O)NC2CCCC2)c1,-3,9%,-23%,-4,-4%,0%
Clc1cccc(Cl)c1/C=C/c1nc2ccccc2[nH]1,31*,?,-22%,78*,-5%,-14%
O=C(Nc1ccc(OC(F)(F)F)cc1)c1noc2c1CCCC2,·,·,-5%,·,-6%,·
CC(C)Cc1ccc(/C=C/C(=O)N2CCOCC2)cc1,46*,-11%,3%,56*,3%,0%
CC(OC(=O)c1c2c(nc3ccccc13)/C(=C\c1ccc3c(c1)OCO3)CCC2)C(=O)Nc1ccc(S(N)(=O)=O)cc1 (configuration not stated),42*,-5%,-3%,49*,-1%,-21%
COc1ccc(-c2nc(CCl)cs2)cc1,45*,?,-34%,54*,-7%,-4%
COc1cccc(OCc2cc(C(=O)N(C)Cc3nc(C)cs3)no2)c1,56*,-6%,0%,108*,0%,·
Cc1ccc(CN2CCN(Cc3nc4ccccc4nc3C)CC2CCO)cc1 (configuration not stated),-5,2%,32µM*,-22,-7%,3%
O=[N+]([O-])c1ccc(N2CCN(c3nc(-c4ccc(Cl)cc4)cs3)CC2)cc1,-2,4%,7%,-15,-5%,-1%
c1ccc(Nc2nc3ccccc3[nH]2)nc1,70*,-10%,-11%,86*,-4%,-15%
Cn1c(Cc2cccs2)nnc1SCc1nc2ccccc2[nH]1,-1,-5%,35%,17,1%,2%
O=C(NN=C(Cc1ccccc1)Cc1ccccc1)c1ccccc1O,11,2%,9%,18,-1%,?
Cc1ccccc1-n1nc2c(c1NC(=O)c1ccc(Br)o1)CSC2,-3,1%,32µM*,-11,-19%,5%
CSc1ccccc1OCc1cc(C(=O)N2CCN(C3CCCC3)C(=O)C2)no1,54*,-6%,-13%,41*,?,·
CCCCn1cc(S(=O)(=O)c2cccc(C)c2)c(=O)c2cc(F)c(N3CCOCC3)cc21,·,·,-2%,·,4%,·
O=C(Nc1nc(-c2cc(Cl)sc2Cl)cs1)c1cccs1,11*,-3%,-3%,31,-23%,-19%
Clc1cc(Cl)c2nc(N3CCCCC3)sc2c1,34*,-9%,-3%,72*,-10%,-3%
FC(F)(F)c1ccccc1-c1nc(Nc2ccncc2)c2ccccc2n1,·,·,·,·,·,-6%
COc1ccc(S(=O)(=O)Cc2ccc(C(=O)N3CCN(C(=O)c4ccco4)CC3)o2)cc1,2,5%,?,26,-12%,3%
Cc1cccc(NNC(=S)Nc2ccccc2)c1,·,·,·,·,-4%,·
